From PubChem BioAssay AID1159580 (chemical genetic matrix, 2015)
The whole screen tested about 5,500 compounds, of which about 2,000 (36%) were called active. Inconclusive results (about 18%) are left out. Cut-off read from the data, not from the text of the source: active = normalized growth mostly below about 0.91 (no sharp cut-off); inconclusive = no clear call, values can overlap the other calls; inactive = mostly above about 0.92. This is one part of the list.

Assay: chemical genetic growth profiling, strain panel (AID 1159580);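 note: tested at 20 µM; growth read once vehicle control cultures reached saturation at 30 °C; 1 = growth at the plate median or of vehicle wells; lower values mean less growth of the strain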
Details: S. cerevisiae deletion strains, growth OD

Measured: normalized growth

COC(=O)[C@]1(C)CC[C@]2(C)CC[C@]3(C)C4=CC=C5C(=CC(=O)C(O)=C5C)[C@]4(C)CC[C@@]3(C)[C@@H]2C1
active: locus YAL013W, strain DEP1, hits give low values 0.592 | locus YAL021C, strain ccr4, hits give low values 0.878 | locus YAL026C, strain drs2, hits give low values 0.592 | locus YAL030W, strain snc1, hits give low values 0.823 | locus YBL061C, strain skt5, hits give low values 0.635 | locus YBR009C, strain hhf1, hits give low values 0.691 | locus YBR023C, strain chs3, hits give low values 0.595 | locus YBR229C, strain ROT2, hits give low values 0.905 | locus YBR231C, strain swc5, hits give low values 0.503 | locus YBR279W, strain paf1, hits give low values 0.755 | locus YCL011C, strain gbp2, hits give low values 0.723 | locus YCL016C, strain dcc1, hits give low values 0.827 | locus YCL069W, strain vba3, hits give low values 0.775 | locus YCR088W, strain abp1, hits give low values 0.864 | locus YDL035C, strain GPR1, hits give low values 0.703 | locus YDL074C, strain BRE1, hits give low values 0.622 | locus YDL101C, strain DUN1, hits give low values 0.648 | locus YDL134C, strain PPH21, hits give low values 0.755 | locus YDL192W, strain arf1, hits give low values 0.889 | locus YDR001C, strain nth1, hits give low values 0.922 | locus YDR069C, strain doa4, hits give low values 0.514 | locus YDR137W, strain rgp1, hits give low values 0.693 | locus YDR150W, strain NUM1, hits give low values 0.835 | locus YDR159W, strain sac3, hits give low values 0.621 | locus YDR162C, strain NBP2, hits give low values 0.419 | locus YDR195W, strain ref2 1.24 [resistant] | locus YDR297W, strain sur2, hits give low values 0.646 | locus YDR318W, strain mcm21, hits give low values 0.852 | locus YDR334W, strain swr1, hits give low values 0.553 | locus YDR335W, strain msn5, hits give low values 0.733 | locus YDR392W, strain spt3, hits give low values 0.149 | locus YDR502C, strain sam2, hits give low values 0.878 | locus YEL003W, strain gim4, hits give low values 0.841 | locus YEL037C, strain rad23, hits give low values 0.814 | locus YEL061C, strain CIN8 (second series), hits give low values 0.784 | locus YEL061C, strain CIN8, hits give low values 0.76 | locus YER015W, strain faa2, hits give low values 0.687 | locus YER016W, strain bim1, hits give low values 0.78 | locus YER111C, strain swi4, hits give low values 0.573 | locus YER155C, strain BEM2 (second series), hits give low values 0.572 | locus YER155C, strain BEM2, hits give low values 0.846 | locus YER167W, strain BCK2, hits give low values 0.837 | locus YFR010W, strain ubp6, hits give low values 0.777 | locus YGL086W, strain mad1, hits give low values 0.921 | locus YGL167C, strain pmr1, hits give low values 0.881 | locus YGL173C, strain kem1, hits give low values 0.439 | locus YGL227W, strain vid30, hits give low values 0.879 | locus YGL240W, strain doc1, hits give low values 0.874 | locus YGL248W, strain PDE1, hits give low values 0.675 | locus YGL253W, strain hxk2, hits give low values 0.584 | locus YGR135W, strain pre9, hits give low values 0.843 | locus YHR013C, strain ard1, hits give low values 0.597 | locus YHR027C, strain rpn1, hits give low values 0.514 | locus YHR030C, strain SLT2, hits give low values 0.736 | locus YHR129C, strain ARP1, hits give low values 0.693 | locus YHR142W, strain chs7, hits give low values 0.488 | locus YIL066C, strain RNR3, hits give low values 0.523 | locus YIL073C, strain SPO22, hits give low values 0.531 | locus YIL125W, strain kgd1, hits give low values 0.892 | locus YJL092W, strain hpr5, hits give low values 0.836 | locus YJL095W, strain BCK1 (second series), hits give low values 0.615 | locus YJL095W, strain BCK1, hits give low values 0.634 | locus YJL115W, strain asf1, hits give low values 0.884 | locus YJL129C, strain trk1, hits give low values 0.625 | locus YJL134W, strain LCB3, hits give low values 0.921 | locus YJL154C, strain vps35, hits give low values 0.907 | locus YJL164C, strain tpk1, hits give low values 0.616 | locus YJL166W, strain qcr8, hits give low values 0.509 | locus YJL187C, strain SWE1 (second series), hits give low values 0.455
inactive: locus YBR021W, strain FUR4, hits give low values 1.02 | locus YBR171W, strain sec66, hits give low values 0.949 | locus YCL029C, strain bik1, hits give low values 0.94 | locus YDL005C, strain med2, hits give low values 0.956 | locus YDL040C, strain nat1, hits give low values 0.996 | locus YDL185W, strain tfp1, hits give low values 0.91 | locus YDR101C, strain arx1, hits give low values 0.935 | locus YDR388W, hits give low values 0.96 | locus YER110C, hits give low values 0.986 | locus YGL078C, strain dbp3, hits give low values 0.944 | locus YGR252W, strain gcn5, hits give low values 0.932 | locus YHR079C, strain IRE1 (second series), hits give low values 0.977 | locus YHR094C, strain hxt1, hits give low values 0.965 | locus YHR200W, strain rpn10, hits give low values 0.929 | locus YIR030C, strain dcg1, hits give low values 0.961 | locus YJL168C, strain set2, hits give low values 0.968
